# A selection: hits, their analogues and other compounds. The true share with any hit is near 12%.
# CHX counter: Cycloheximide Counterscreen for Small Molecule Inhibitors of Shiga Toxin; cell reporter, cycloheximide protein synthesis inhibition counterscreen; max response, %; 12% of 300,000 active; in the data active = max response mostly above about 13%, no sharp cut-off; inactive = mostly below about 14%; note: read at 38.3 µM for the half of the compounds with a filed dose
# Shiga toxin inh: A qHTS for Small Molecule Inhibitors of Shiga Toxin; Vero cells, Shiga toxin protein synthesis inhibition reporter; inhibition, % at 38.7 µM; 9.2% of 290,000 active; AID 2315, 2010; in the data active = inhibition mostly above about 28%, no sharp cut-off; inactive = mostly below about 43%
# FMDV inh: High Throughput Screening for Foot and Mouth Disease Virus Antivirals | FMDV antiviral cell-based qHTS | Potency, µM (titrated, usually from 57.9 µM), usual class: inhibitors | 1.2% of 410,000 active; calls by dose curve; tested in HEK293T cells; note: read-out not given here; nearly all actives have a fitted effect of over 45% in size
# Sm TGR inh: qHTS Assay for the Inhibitors of Schistosoma Mansoni Peroxiredoxins; purified TGR, DTNB reduction, TNB absorbance 405 nm; Potency, µM (titrated, usually from 114 µM), most hits filed as inhibitors; 3% of 360,000 active; AID 485364, 2010; active = well fitted inhibition curve with a large enough effect; inconclusive = small, poorly fitted or top-dose-only effect; inactive = no such curve, though single readings can be large or run the other way; note: nearly all actives have a fitted effect of over 60% in size
#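 TGR 20 nM + NADPH 100 uM (dispensed conc.), cpd preinc 15 min RT; start with NADPH (500 uM addition) then DTNB (15 mM addition). Kinetic TNB absorbance, 405 nm filter. Four-parameter Hill fit across titration.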
# A number is an active result; 0 = inactive; ? = inconclusive; - = not tested or not shown.
SMILES,CHX counter,Shiga toxin inh,FMDV inh,Sm TGR inh
Cc1ccc(C)c(N2CCN(C(=O)C3CCN(S(=O)(=O)c4ccc5[nH]c(=O)oc5c4)CC3)CC2)c1,-,-,0,0
CN(C)/C=C1\C(=O)Nc2ccccc21,0,0,0,0
CC1CCCN(CC(O)COc2ccc(-c3ccccc3)cc2)C1 (centres undefined),0,0,0,0
O=C(Nc1nnc(-c2ccccc2Cl)o1)c1cc2cc([N+](=O)[O-])ccc2s1,0,0,-,0
Cc1ccccc1C(=O)Nc1ccccc1OCc1cc(=O)n2ccccc2n1,-,-,0,0
CCN(CC)c1ccc(C(=O)NNC(=O)CCl)cc1,31,0,0,20µM
Cc1ccc(NC(=O)c2ccc(OC(=O)c3cc4ccccc4o3)cc2)cc1,40,81,0,0
CCc1ccc(N2C(=O)C3CCCN3C2=S)cc1 (centres undefined),0,52,0,0
CCc1ccc(S(=O)(=O)c2cnc3ccc(OC)cc3c2N2CCCC(C)C2)cc1 (centres undefined),-,-,0,0
CC(=O)Nc1ccc(S(=O)(=O)NNc2cccc(C)c2)cc1,0,0,0,14µM
COc1ccc(C2Nc3ccccc3-c3nnc(SC)nc3O2)cc1C (centres undefined),-,-,0,0
CCCCN1C(=O)CN(C2CCCCCC2)C(=O)C1c1ccc(OCCC)c(OC)c1 (centres undefined),-,-,0,0
Cc1ccc(NC(=O)Cc2ccc(-n3c(C)nc4cccnc43)cc2)c(Cl)c1,-,-,16µM,0
CSc1ccccc1C(=O)N1CCCC(CCC(=O)NCc2ccc(F)c(F)c2)C1 (centres undefined),0,0,0,0
O=C(Cc1coc2ccc3ccccc3c12)N1CCc2ccccc21,0,0,0,0
O=C(NNC(=O)C12CC3CC(CC(C3)C1)C2)c1cccc(O)c1,0,0,0,0
O=C(N/N=C/c1ccoc1)c1ccc(Br)cc1,36.3,36.0,0,0
O=C(c1ccc2c(c1)N(Cc1ccc(F)cc1)C(=O)c1ccccc1S2=O)N1CCC(Cc2ccccc2)CC1 (centres undefined),-,-,0,0
CC(=O)Nc1ccc(C2=NNC(=NCC3CCCO3)SC2)cc1 (centres undefined),0,0,0,0
Cc1ccc(C(=O)N/C(=C\c2sccc2C)C(=O)NCc2ccco2)cc1,0,0,0,0
O=C(N/N=C/C=C/c1ccccc1)c1ccccc1Br,26,0,0,0
Cc1c(CCO)c(=O)n2c([nH]c3ccccc32)c1C#N,0,0,0,0
CCCCOc1ccc(CCC(=O)N/N=C/c2ccco2)cc1,11.8,0,0,?
CC1CN=C(N(C(=O)Nc2ccccc2)c2ccc(S(=O)(=O)N3CCOCC3)cc2)S1 (centres undefined),18,0,0,0
COc1ccccc1C1CN(Cc2cccc3c2OCO3)Cc2ccccc2O1 (centres undefined),-,-,0,-
SMILES,CHX counter,Shiga toxin inh,FMDV inh,Sm TGR inh
Cc1c(/C=N/NC(=O)c2cccnc2)c2ccccc2n1Cc1ccccc1,0,0,14µM,0
O=C(CCCOc1ccccc1)N1CCCc2ccccc21,49,132,-,0
O=C(/C=C/c1ccco1)Oc1cccc2cccnc12,0,0,0,?
C#CCNC(=O)C1=C[C@H](c2ccc(C#C)cc2)C[C@H](OCc2ccc(CO)cc2)O1,-,-,0,-
N#CCCn1cc(C(CC(=O)c2ccccc2)C(=O)O)c2ccccc21 (centres undefined),30,0,0,?
CCc1nnc(NC(=O)NC(C)(C)C)s1,24,0,0,0
CC(C)(C)NC(=O)c1ccc(C(=O)NC(C)(C)C)cc1,0,0,0,0
O=C(O)C1CC(c2ccccc2)=Nc2ccccc2S1 (centres undefined),58,72,0,0
COc1ccc2c(c1)nc(SCC(=O)c1cccs1)n2C,40.9,0,-,0
Fc1ccc(F)c(C2=NNC(=NCC3CCCO3)SC2)c1 (centres undefined),33,131,0,0
COc1ccc(NC(=O)/C=C/c2ccc(C)o2)cc1S(=O)(=O)N1CCOCC1,0,0,0,18µM
O=C(Nc1ncc(Cc2cccc(Cl)c2)s1)c1ccc([N+](=O)[O-])cc1,0,0,?,0
O=C1CC[C@@H](OCc2ccccc2)CCN1CC[C@H](Sc1ccccc1)c1ccccc1,11,0,0,?
CCCn1ccc2c(OCC(=O)NCc3ccccc3Cl)cccc2c1=O,-,-,0,0
Cc1ccc(C(CC(=O)N2CCOCC2)c2ccco2)cc1 (centres undefined),0,0,0,28µM
O=S(=O)(c1ccc(-c2csc(=Nc3ccc(OC(F)(F)Cl)cc3)n2CCCO)cc1)N1CCCC1,-,-,?,0
CCOC(=O)c1ccc(N2C(=O)CC(NC3CCN(C(=O)c4cccc(Cl)c4)CC3)C2=O)cc1 (centres undefined),0,0,?,50.1µM
COc1ccc(OCc2nc(N)nc(Nc3cccc(C)c3C)n2)cc1,0,0,0,0
CCc1ccc(Nc2nnc(-c3cc4cc(OC)ccc4oc3=O)s2)cc1,-,-,0,0
O=C(CSc1nnnn1Cc1ccccc1)NCCc1ccccc1,0,0,0,0
O=C(NN=C1CCCC1)c1ccc(O)cc1,30,42,0,0
CCOc1ccc(-c2nnc(SCC(=O)Oc3ccccc3)o2)cc1,-,-,0,0
CCCOc1ccc(N2C(=O)CC(N(Cc3ccco3)C(=O)CC)C2=O)cc1 (centres undefined),0,0,0,14.1µM
COc1ccc(C)cc1NS(=O)(=O)c1ccc2c(c1)CCCN2C(C)=O,-,-,0,0
O=[N+]([O-])c1ccc(Oc2cnc3ccccc3n2)cc1,0,0,0,0
SMILES,CHX counter,Shiga toxin inh,FMDV inh,Sm TGR inh
O=C(Nc1cc(-c2ccccc2)[nH]n1)c1ccccc1F,42,105,0,0
NC(=O)c1c(NC(=O)C2CC=CCC2C(=O)O)sc2c1CCCCC2 (centres undefined),0,0,0,50µM
CCCCc1c(C)c(C#N)c2[nH]c3ccccc3n2c1=O,0,0,22µM,0
Cc1ccc(NC(=O)N2CC3CCCN3c3ccccc32)c(C)c1 (centres undefined),-,-,0,0
CCCc1cc2c(=O)c(-c3ccc4c(c3)OCCO4)coc2cc1OC(=O)c1ccco1,30,98,0,0
O=C(CSc1cn(CCNC(=O)c2c(F)cccc2F)c2ccccc12)Nc1ccc(F)cc1,-,-,0,0
Cc1ccc(-c2cc(C(=O)Oc3ccc(C#N)cc3)no2)cc1,-,-,0,0
O=C(Cn1ncc2c3ccccc3n(Cc3cccc(Cl)c3)c2c1=O)NCCCN1CCCCC1,-,-,0,0
Cc1ccc(S(=O)(=O)N2CCCC2c2cccnc2)cc1 (centres undefined),0,0,0,0
CCc1ccc(NC(=O)CN2C(=O)C(c3ccc(C)cc3)=NC23CCCCC3)cc1,-,-,0,0
Cc1ccc(C)c2[nH]c(=O)c(C(c3nnnn3Cc3ccco3)N3CCc4ccccc4C3)cc12 (centres undefined),26.5,77.8,?,14.1µM
COCCn1c(=O)c(C)nc2cnc(N3CCNCC3)nc21,-,-,0,-
COc1cc(/C=C2\CCC(C3CCCC3)C2=O)cc(OC)c1OC (centres undefined),0,0,0,0
CN(C)S(=O)(=O)c1ccc(C(=O)Oc2ccccc2)cc1,0,0,0,0

# Bioassay records (PubChem BioAssay)
